Each structure is given as a SMILES string.

The first assay deals with Plasmodium falciparum. The assay is described as follows: GSK_TCMDC: Inhibition of Plasmodium falciparum Dd2 in whole red blood cells, using parasite LDH activity as an index of growth. Test compounds present at 2uM. Format: functional.
Consider `Cl.Oc1ccc(-c2cc(COc3ccccc3C(F)(F)F)c(C3=CCNCC3)cc2COc2ccccc2C(F)(F)F)cc1`, for which the Inhibition (usually how much of the control response was suppressed) stood at 62%.

`Cc1cccc2c(C(=O)NC3CCN(Cc4ccccc4)CC3)cc(-c3cccnc3)nc12` returned an Inhibition of 10%.

`O=C(NCCCCCN1CCC(c2c[nH]c3ccccc23)CC1)Nc1ccc(I)cc1`: the Inhibition stood at 0%.

For `NC(CC1CC(=O)N1CC(=O)O)C(=O)O` (centres undefined), the Inhibition is 0%.

Another assay relates to HepG2. The assay is described as follows: GSK_TCMDC: Percent inhibition of human HepG2 cell line. Test compounds present at 10uM. Format: functional.
Consider `Br.CCN(CC)CCn1c(=N)n(CC(=O)c2ccc(-c3ccccc3)cc2)c2ccccc21`, for which the Inhibition came to 32%.

For `COc1ccc(CN(C)CCCc2ccc(NC(=O)c3cccc4c(O)c5ccccc5nc34)cc2)cc1OC`, the Inhibition was 77%.

Turning to `COc1ccc(N2CCN(CCCCNC(=O)c3ccc(NC(=O)c4cccc(Cl)c4)cc3)CC2)c(OC)c1`, the Inhibition came out at 18%.

Take `Cl.Nc1c(I)cc(C(=O)Nc2ccc3nc4c(c(N)c3c2)CCCC4)cc1I`: the Inhibition amounted to 40%.

Consider `Br.CC1CCC2(CC1)N=C(N)N=C(N)N2OCc1ccc(Br)c2ccccc12` (centres undefined), for which the Inhibition came to 46%.

Compound `Cc1[nH]c(C)c(-c2ccc(CCc3ccc(F)cc3F)cc2)c(=O)c1Br` had an Inhibition of 0%.

For `CC(C(=O)OCCOCn1cnc2c(=O)[nH]c(N)nc21)N(C)C(=O)OC(C)(C)C` (centres undefined), the Inhibition is reported as 28%.

Turning to `O=C(/C=C/c1ccc(-c2ccccc2)cc1)NCCCCCN1CCC(c2c[nH]c3ccccc23)CC1`, the Inhibition came to 91%.

`O=[N+]([O-])c1ccc(N2CCCN(C(=S)Nc3ccc(F)cc3Br)CC2)nc1` came in with an Inhibition of 4%.

As to `COc1ccc(CC(=O)NC(CCN2CCC3(CC2)CN(S(C)(=O)=O)c2ccccc23)c2ccc(Cl)c(Cl)c2)cc1OC` (centres undefined), the Inhibition was determined as 10%.

`Cc1cccc2nc(-c3cccc(-c4cccc(NC(=O)CN5CCN(C)CC5)c4)c3)[nH]c12` registered an Inhibition of 76%.

Compound `COC(=O)c1cccc(CNCc2cccc(-c3ccc(-c4nc5ccccc5[nH]4)s3)c2)c1.O=C(O)C(F)(F)F` yielded an Inhibition of 0%.

Take `CC(C)c1ccc(NC(=O)Nc2ccc(CCNCCCc3ccccc3)cc2)cc1`: the Inhibition is on record as 22%.

For the compound `COc1ccc2[nH]c(C)cc(=NN=Cc3ccc(F)cc3)c2c1`, the Inhibition is on record as 5%.

For the compound `CN1CCC(N(Cc2ccc(-c3ccc(C(F)(F)F)cc3)cc2)C(=O)Cn2cc(Cc3cnn(C)c3)c(=O)nc2SCc2cccc(F)c2F)CC1.O=C(O)C(O)C(O)C(=O)O`, the Inhibition is reported as 68%.

As for `Cc1noc(C)c1-c1cccc(CNCc2cccc(-c3ccc(-c4nc5cccc(C)c5[nH]4)s3)c2)c1.O=C(O)C(F)(F)F`, the Inhibition stood at 22%.

Turning to `c1ccc2cc3c(NCCN4CCOCC4)ccnc3cc2c1`, the Inhibition came out at 0%.

Take `O=C(NC1CCCCC1)c1csc(C2CCCN(C(=O)c3ccc(O)c(-c4cccc(C(F)(F)F)c4)c3)C2)n1` (centres undefined): the Inhibition is given as 8%.

On to `COc1cc(N(Cc2ccccc2C)S(=O)(=O)Cc2ccccc2[N+](=O)[O-])c(OC)cc1Cl`, for which the Inhibition came to 16%.

In turn, `Cl.Nc1ccnc2ccc(NC(=O)CCCCCc3ccccc3)cc12` yielded an Inhibition of 47%.

Regarding `Cc1ccc(CNC(=O)[C@H](CC(C)C)Nc2cc(C)nc(Nc3ccccc3)n2)cc1.O=C(O)C(F)(F)F`, the Inhibition came out at 12%.

`N#Cc1ccc(CN2CCCN(Cc3cccc(NC(=O)c4ccc(Cl)c(Cl)c4)c3)CC2)cc1.O=C(O)C(F)(F)F` returned an Inhibition of 19%.

`CC(C)NCc1ccc(-c2cccc(-c3nc4cc(C(F)(F)F)ccc4[nH]3)c2)cc1.O=C(O)C(F)(F)F` registered an Inhibition of 21%.

Consider `Cc1cccc(NC(=O)N(Cc2cc3cc(C)cc(C)c3[nH]c2=O)C2CC2)c1`, for which the Inhibition was 3%.

`O=C1NC(=S)N/C1=C/C=C/c1ccc([N+](=O)[O-])o1` displayed an Inhibition of 7%.

`Br.CCCOC(=O)c1ccc(OCCCON2C(=N)N=C(N)NC2(C)C)cc1` displayed an Inhibition of 61%.

The compound `Cc1[nH]c(C)c(-c2ccc(OCc3cc(F)cc(F)c3)nc2)c(=O)c1Br` came in with an Inhibition of 37%.

The compound `CN1CCCC(CN2CCN(Cc3cccc(-c4ccc(-c5nc6cc(C(F)(F)F)ccc6[nH]5)cc4)c3)CC2)C1.O=C(O)C(F)(F)F` (centres undefined) had an Inhibition of 100%.

The compound `COc1cc2nc(NCCCO)nc(Nc3ccc(Oc4ccccc4)cc3)c2cc1OC` displayed an Inhibition of 24%.

`CN1CCN(CCCN(Cc2csc(-c3ccc(CNCc4ccccc4)cc3)n2)S(=O)(=O)c2ccccc2)CC1.O=C(O)C(F)(F)F` registered an Inhibition of 17%.

Compound `CCNc1cc(CCCC(=O)OCC)nc(Nc2ccc(C)cc2)n1.O=C(O)C(F)(F)F` yielded an Inhibition of 17%.

Compound `CO/C(=C\C=C\c1cc2cc(Cl)c(Cl)cc2[nH]1)C(=O)NCCCN1CCN(Cc2ccccc2)CC1` came in with an Inhibition of 45%.

The compound `Cn1cncc1CNCc1ccc(-c2cccc(-c3nc4ccccc4[nH]3)c2)cc1.O=C(O)C(F)(F)F` had an Inhibition of 19%.

On to `CN(C)c1ccc(C=CC(=O)NC(=O)c2ccccc2O)cc1`, for which the Inhibition is reported as 6%.

In turn, `CCOC(=O)c1c(CN2CCCC2)n(-c2ccccc2)c2cc(Br)c(O)cc12` came in with an Inhibition of 0%.

The compound `Fc1cccc(C=NN=c2cc[nH]c3ccc(C(F)(F)F)cc23)c1` came in with an Inhibition of 0%.

Turning to `Cl.Oc1ccc(-c2cc(COc3ccccc3C(F)(F)F)c(C3=CCNCC3)cc2COc2ccccc2C(F)(F)F)cc1`, the Inhibition was 18%.

Turning to `Cc1cccc2c(C(=O)NC3CCN(Cc4ccccc4)CC3)cc(-c3cccnc3)nc12`, the Inhibition came to 12%.

Compound `O=C(NCCCCCN1CCC(c2c[nH]c3ccccc23)CC1)Nc1ccc(I)cc1` showed an Inhibition of 51%.

On to `NC(CC1CC(=O)N1CC(=O)O)C(=O)O` (centres undefined), for which the Inhibition was found to be 56%.

These data come from ChEMBL document CHEMBL1157539, “Thousands of chemical starting points for antimalarial lead identification” (Nature, 2010).
